Assay [1] has as its target Cellular tumor antigen p53 (Homo sapiens) (UniProt P04637). Nature of the assay: TOX21_p53_BLA_p2_ratio: Tox21 HCT-116 p53 Agonism Beta-lactamase Assay, Ratio, Phase 2 (AID 2283592). The gist of the method:
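HCT-116 cells with p53-responsive beta-lactamase reporter, 4000 cells/well, preincubated 5 h, then compound in DMSO (217-fold dilution) for 16 h at 37C. CCF4-AM substrate 2 h at room temperature; 460/530 nm emission ratio fitted upward versus DMSO.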

Assay [2] is described as follows: TOX21_p53_BLA_p3_viability: Viability Assessment in the Tox21 HCT-116 p53 Agonism Beta-lactamase Assay, Phase 3 (AID 2283593). The gist of the method:
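Cellular ATP was quantified by CellTiter-Glo luminescence, read after 30 min at room temperature. Beforehand, HCT116 cells (4000/well) received compound 5 h post-seeding, 217-fold diluted from DMSO, then incubated 16 h at 37C.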

Assay [3] can be described thus: TOX21_p53_BLA_p4_viability: Viability Assessment in the Tox21 HCT-116 p53 Agonism Beta-lactamase Assay, Phase 4 (AID 2283597).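 Further: hits lower the luminescence signal meaning cytotoxicity.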 Summed up: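 HCT-116 p53-bla cells, 4000/well, dosed after 5 h attachment and incubated 16 h at 37 °C, 5% CO2. Viability from CellTiter-Glo ATP luminescence after 30 min at room temperature, taken after the beta-lactamase read; loss of signal indicates cytotoxicity.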

Assay [4] can be described thus: TOX21_p53_BLA_p5_viability: Viability Assessment in the Tox21 HCT-116 p53 Agonism Beta-lactamase Assay, Phase 5 (AID 2283600). The gist of the method: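 HCT-116 p53 beta-lactamase reporter cells, 4000/well, were exposed to compound (pin transfer, 217-fold dilution) for 16 hours at 37C. Cellular ATP was read by CellTiter-Glo luminescence after 30 min at room temperature.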

The target in assay [5] is Cellular tumor antigen p53 (Homo sapiens) (UniProt P04637). Nature of the assay: TOX21_p53_BLA_p4_ratio: Tox21 HCT-116 p53 Agonism Beta-lactamase Assay, Ratio, Phase 4 (AID 2283601). The gist of the method: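 Signal is the blue/green (460nm/530nm) ratio of cleaved versus uncleaved CCF4-AM substrate, read after 2 h substrate loading. Cells were HCT116 carrying the p53-responsive beta-lactamase reporter, dosed 16 h at 37C, 5% CO2; CellTiter-Glo measured in parallel.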

For assay [6] the target is unchanged. Nature of the assay: TOX21_p53_BLA_p5_ratio: Tox21 HCT-116 p53 Agonism Beta-lactamase Assay, Ratio, Phase 5 (AID 2283599). The gist of the method: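 Beta-lactamase reporter ratio (blue 460 nm over green 530 nm, 405 nm excitation) after 2 h CCF4-AM loading, in HCT-116 cells exposed 16 h at 37 C to compounds pinned at 217-fold dilution. Increases relative to DMSO baseline scored.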

The target is the same in assay [7]. Description: TOX21_p53_BLA_p3_ratio: Tox21 HCT-116 p53 Agonism Beta-lactamase Assay, Ratio, Phase 3 (AID 2283596). Summed up: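 HCT116 p53-bla cells (4000/well) given compound in DMSO (217-fold dilution) after 5 h, incubated 16 h at 37C. CCF4-AM substrate 2 h at room temperature; 460/530 nm emission ratio, gain fitted against DMSO.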
The nature of assay [8]: CCTE_Harrill_HTTr_Viability_MCF7: CCTE's 6-hour Cell Viability Assessment for the High-Throughput Transcriptomics (HTTr) Platform, in MCF-7 cells cultured in DMEM + 10% fetal bovine serum, Harrill Lab (AID 2284010; active means hit-call score of the fitted dose curve at least 0.9, where 1 is the maximum; inactive means score below 0.9). Summed up:
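MCF-7 cells in DMEM + 10% FBS, 384-well, exposed 6 h to an eight-point dilution series. Membrane integrity scored by high-content imaging of propidium iodide exclusion; bidirectional fit versus DMSO.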

The nature of assay [9]: CCTE_Harrill_HTTr_Apoptosis_MCF7: CCTE's 6-hour Apoptosis Assessment for the High-Throughput Transcriptomics (HTTr) Platform, in MCF-7 cells cultured in DMEM + 10% fetal bovine serum, Harrill Lab (AID 2284011; active means hit-call score of the fitted dose curve at least 0.9, where 1 is the maximum; inactive means score below 0.9). The gist of the method:
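MCF-7 cells in DMEM + 10% FBS exposed 6 h to chemicals over an eight-point dilution series. Caspase-3/7 activation imaged by high-content CellEvent Green staining; fitted bidirectionally versus DMSO.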

Assay [10] deals with PGR (gene 5241) (UniProt P06401). Nature of the assay: TOX21_PR_BLA_Followup_Antagonist_ratio: Tox21 HEK293 Progesterone Receptor (PR) Antagonism Beta-lactamase Follow-Up Assay, Ratio (AID 2283934). The gist of the method: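 PR-UAS-bla HEK293T cells, 3,000/well in 2% charcoal-stripped FBS, given compound plus 1nM R5020 agonist for 16 hr at 37C. Beta-lactamase FRET substrate 2 hours, ratio cleaved/uncleaved fluorescence; viability by CellTiter-Glo in same wells.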

A short description of assay [11]: TOX21_PR_BLA_Followup_Antagonist_viability: Viability Assessment in the Tox21 HEK293 Progesterone Receptor (PR) Antagonism Beta-lactamase Follow-Up Assay (AID 2283936).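 Further: hits lower the luminescence signal meaning cytotoxicity.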 Summed up: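 PR-UAS-bla HEK293T cells (3,000/well, 2% charcoal-stripped FBS) given compound plus R5020 agonist, 16 h at 37C. CellTiter-Glo added after bla read, 30 min at room temperature; luminescence loss indicates cytotoxicity.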

Assay [12] can be described thus: TOX21_PR_LUC_Followup_Agonist_viability: Viability Assessment in the Tox21 HEK293 Progesterone Receptor (PR) Agonism Luciferase Follow-Up Assay (AID 2283941).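 Further: loss of signal means cytotoxicity so actives lower viability.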 Summed up: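 HEK293-PR-A-luc cells, kept in 10% charcoal-stripped FBS medium, were treated with compounds for 16 h at 37C. Viability read as cellular ATP by luciferase-coupled luminescence; loss of signal indicates cytotoxicity.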

In assay [13] the target is PGR (gene 5241) (UniProt P06401). Nature of the assay: TOX21_PR_BLA_Followup_Agonist_ratio: Tox21 HEK293 Progesterone Receptor (PR) Agonism Beta-lactamase Follow-Up Assay, Ratio (AID 2283933). The gist of the method: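 PR-UAS-bla HEK293T cells in medium with 2% charcoal-stripped FBS were dosed after 6 h plating and incubated 16 h at 37C. LiveBLAzer FRET substrate was added for 2 h at room temperature. Cleaved/uncleaved substrate ratio fitted against DMSO; CellTiter-Glo viability run in the same wells.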

Assay [14] shares this target. Description: TOX21_PR_LUC_Followup_Agonist: Tox21 HEK293 Progesterone Receptor (PR) Agonism Luciferase Follow-Up Assay (AID 2283937; active means hit-call score of the fitted dose curve at least 0.9, where 1 is the maximum; inactive means score below 0.9). The gist of the method: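 HEK293-PR-A-luc cells, conditioned 5 days in 10% charcoal-stripped FBS medium, seeded 3,000/well for 5 h, then compound-treated 16 h at 37C. ONE-Glo luminescence read after 30 min at room temperature; gain of signal versus DMSO.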

A short description of assay [15]: TOX21_PR_LUC_Followup_Antagonist_viability: Viability Assessment in the Tox21 HEK293 Progesterone Receptor (PR) Antagonism Luciferase Follow-Up Assay (AID 2283940). The gist of the method: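 HEK293-PR-A-luc cells kept in charcoal-stripped FBS medium were plated 5 h before compound addition, then exposed 16 h at 37C; viability read as cellular ATP by luciferase luminescence, loss of signal indicating cytotoxicity.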

Values joined by “and” are separate entries in the source; they are usually repeats but may differ in a detail not shown here. Equal entries are not always repeated. Records with an inconclusive call do not appear. Active and inactive are the calls of the source. How the source made its calls, unless noted: active means hit-call score of the fitted dose curve at least 0.9, where 1 is the maximum; inconclusive means response in the unintended direction; inactive means score below 0.9.

Sequence of PGR (gene 5241) (P06401 whole entry, looked up): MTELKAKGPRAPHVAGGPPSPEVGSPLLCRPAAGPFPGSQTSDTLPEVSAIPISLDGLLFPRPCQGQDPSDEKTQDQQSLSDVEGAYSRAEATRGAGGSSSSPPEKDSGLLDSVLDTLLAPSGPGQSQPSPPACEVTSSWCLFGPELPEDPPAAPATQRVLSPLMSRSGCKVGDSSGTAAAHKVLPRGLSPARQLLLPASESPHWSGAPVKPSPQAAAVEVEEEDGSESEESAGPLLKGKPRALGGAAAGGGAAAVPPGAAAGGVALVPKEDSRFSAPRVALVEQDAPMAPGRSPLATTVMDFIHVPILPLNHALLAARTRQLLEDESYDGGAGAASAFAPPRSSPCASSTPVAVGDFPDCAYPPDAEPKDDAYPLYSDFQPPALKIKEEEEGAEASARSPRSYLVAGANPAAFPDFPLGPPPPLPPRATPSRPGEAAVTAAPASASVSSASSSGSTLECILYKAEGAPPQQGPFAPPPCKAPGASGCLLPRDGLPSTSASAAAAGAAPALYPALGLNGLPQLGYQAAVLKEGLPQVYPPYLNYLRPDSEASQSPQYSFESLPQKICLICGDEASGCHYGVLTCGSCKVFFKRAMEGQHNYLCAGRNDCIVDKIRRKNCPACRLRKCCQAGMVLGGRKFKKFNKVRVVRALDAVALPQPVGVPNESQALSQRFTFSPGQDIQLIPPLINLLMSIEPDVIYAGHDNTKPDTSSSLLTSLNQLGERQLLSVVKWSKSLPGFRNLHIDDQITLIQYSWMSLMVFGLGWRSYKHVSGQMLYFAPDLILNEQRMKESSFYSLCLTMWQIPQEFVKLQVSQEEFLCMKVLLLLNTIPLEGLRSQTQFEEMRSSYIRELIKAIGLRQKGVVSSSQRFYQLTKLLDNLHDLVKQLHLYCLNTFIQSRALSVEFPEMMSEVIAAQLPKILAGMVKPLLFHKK
Sequence of Cellular tumor antigen p53 (Homo sapiens) (P04637 whole entry, looked up): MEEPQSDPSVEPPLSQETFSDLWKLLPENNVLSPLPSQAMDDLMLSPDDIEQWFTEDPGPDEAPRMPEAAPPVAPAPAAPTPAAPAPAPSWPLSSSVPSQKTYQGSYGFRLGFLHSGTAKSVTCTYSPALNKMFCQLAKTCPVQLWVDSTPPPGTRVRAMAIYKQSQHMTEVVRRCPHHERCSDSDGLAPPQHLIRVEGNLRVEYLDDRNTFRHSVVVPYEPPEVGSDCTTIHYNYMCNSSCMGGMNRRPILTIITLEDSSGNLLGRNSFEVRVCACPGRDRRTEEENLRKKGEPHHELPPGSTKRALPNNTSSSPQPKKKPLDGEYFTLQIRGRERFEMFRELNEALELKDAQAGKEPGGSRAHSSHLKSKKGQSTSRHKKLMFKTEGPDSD

For the compound `C[N+](C)(C)CCOC(=O)C(O)(c1ccccc1)c1ccccc1`, the result in [1], in [2], in assay [3], in assay [4] and in assay [5] was inactive.
As to `N[C@@H](Cc1ccc(N(CCCl)CCCl)cc1)C(=O)O`, the AC50 in assay [1] is 26.6 µM (active) and 25.6 µM (active); in assay [6] it was 32.6 µM (active) and 29.2 µM (active); in assay [5], 22.7 µM (active) and 30.4 µM (active). Moreover, the call in assay [2], in assay [3] and in assay [4] was inactive.
As to `C=CCC1(C(C)CCC)C(=O)N=C(S)NC1=O` (configuration not stated), the outcome in assay [1], in assay [2], in assay [6] and in assay [5] was inactive.
For `CCN(CCO)CCn1c(Cc2ccccc2)nc2c1c(=O)n(C)c(=O)n2C`, the outcome in [1], in [2], in [3] and in assay [6] was inactive.
Turning to `CC(CCc1ccccc1)NC(C)C(O)c1ccc(O)cc1` (configuration not stated), the outcome in assay [1] and in assay [7] was inactive.
As to `CC[C@H]1[C@@H]2C[C@H]3[C@@H]4N(C)c5ccccc5[C@]45C[C@@H](C2C5O)N3[C@@H]1O` (some centres not stated), the outcome in assay [1], in assay [2], in assay [3] and in assay [4] was inactive.
For the compound `CC(N)=S`, the outcome in [1], in assay [2], in assay [4], in [5], in assay [8] and in assay [9] was inactive.
In the case of `CC1CN1` (configuration not stated), the outcome in assay [1], in [2] and in [3] was inactive.
As for `CN1C[C@H](CNC(=O)OCc2ccccc2)C[C@@H]2c3cccc4c3c(cn4C)C[C@H]21`, the result in assay [1], in assay [2] and in assay [4] was inactive. Besides, the AC50 in assay [3] was 38.7 µM (active).
For `Clc1cc(Cl)c(-c2cc(Cl)c(Cl)cc2Cl)cc1Cl`, the result in assay [1], in [2], in [6], in [4] and in assay [5] was inactive.
For the compound `CCCN(CCCl)c1c([N+](=O)[O-])cc(C(F)(F)F)cc1[N+](=O)[O-]`, the outcome in [1], in assay [2] and in assay [4] was inactive.
Turning to `CSSC`, the outcome in assay [1] and in [7] was inactive.
Regarding `C[C@]1(O)CC[C@H]2[C@@H]3CCC4=CC(=O)CC[C@]4(C)[C@@]3(F)[C@@H](O)C[C@@]21C`, the outcome in assay [1], in [2], in assay [3], in assay [4], in assay [5] and in [10] was inactive. Further, the compound was called inactive in assay [11] and in assay [12].
On to `C=C1C[C@@H]2[C@H](CC[C@]3(C)C(=O)CC[C@@H]23)[C@@]2(C)C=CC(=O)C=C12`, for which the result in [1], in [2], in assay [7], in [13], in [14] and in [15] was inactive. The call in [12] was inactive. Moreover, the AC50 in assay [10] is 23 µM (active).
On to `COc1ccc(C(=O)N2CCCC2=O)cc1`, for which the result in [1], in assay [2], in [3], in assay [6] and in assay [4] was inactive.
Regarding `CCC(=O)O[C@H]1[C@@H](N2CCCCC2)C[C@H]2[C@@H]3CC[C@H]4C[C@H](OC(C)=O)[C@@H](N5CCCCC5)C[C@]4(C)[C@H]3CC[C@@]21C`, the outcome in [1], in assay [2] and in assay [4] was inactive.
With `C#CC(C)(O)CC` (configuration not stated), the outcome in assay [1], in [2], in [3], in assay [6] and in [5] was inactive.

For the origin of these results see PubChem BioAssay (EPA / NIEHS).
